# Only some compounds are listed: those with a hit (about 12% of all), similar ones and a draw of the others.
# G9a inh: blocks human histone lysine methyltransferase G9a | Q96KQ7 | G9a H3K9 monomethylation, AlphaScreen, 2 h | Potency, µM (series often up to 102 µM), hits mostly inhibitors | 8.8% of 350,000 active; further: nearly all actives have a fitted effect of over 75% in size
#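 Chemiluminescent proximity detection of H3K9 monomethylation, read after 10 min bead incubation in the dark. Reaction: 20 nM G9a, 500 nM biotin-H3K9 peptide, 20 uM SAM cofactor, 2 h, room temperature, following 15 min enzyme-compound preincubation.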
# PI5P4Ka inh: blocks human PI5P4K alpha kinase activity. P48426. AID 652105. max response, %. PI5P4Kalpha enzyme, ADP-Glo luminescence, 60 min; stronger effect = lower value. 1.2% of 330,000 active; active means max response of -50% or lower; inconclusive means between -30% and -50%; inactive means -30% or higher; further: value at the top dose of about 77 µM
#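 PI5P4Kalpha ADP-Glo assay; 5 microM ATP final; 60 min RT reaction; HEPES pH 7.4/EGTA/CHAPS, 5% DMSO; controls lacking substrate or enzyme; luminescent end-point.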
# BAZ2B block: BAZ2B (human) inhibition. 4.4% of 360,000 active. AlphaScreen BAZ2B-H3K14Ac peptide displacement. AID 504333. Potency, µM (doses to about 114 µM), most hits filed as inhibitors; further: nearly all actives have a fitted effect of over 60% in size
#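 Protein-peptide AlphaScreen: BAZ2B 50 nM, b-H3K14Ac 50 nM, 1x PBS pH 7.4 + 0.01% Tween-20. Preincubation 30 min RT; cpd 30 min RT (top 110 uM); beads 20 min RT, light-protected.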
# PLK1 PBD inh: PLK1 (human) polo-box domain binding inhibition | P53350 | Plk1 PBD binding of FITC phosphopeptide, fluorescence polarization | Potency, µM, usual class: inhibitors | 2.8% of 360,000 active | AID 720504; further: series mostly up to about 57 µM; nearly all actives have a fitted effect of over 65% in size
# Target sequence (P53350 whole entry, looked up, the tested form may be a part): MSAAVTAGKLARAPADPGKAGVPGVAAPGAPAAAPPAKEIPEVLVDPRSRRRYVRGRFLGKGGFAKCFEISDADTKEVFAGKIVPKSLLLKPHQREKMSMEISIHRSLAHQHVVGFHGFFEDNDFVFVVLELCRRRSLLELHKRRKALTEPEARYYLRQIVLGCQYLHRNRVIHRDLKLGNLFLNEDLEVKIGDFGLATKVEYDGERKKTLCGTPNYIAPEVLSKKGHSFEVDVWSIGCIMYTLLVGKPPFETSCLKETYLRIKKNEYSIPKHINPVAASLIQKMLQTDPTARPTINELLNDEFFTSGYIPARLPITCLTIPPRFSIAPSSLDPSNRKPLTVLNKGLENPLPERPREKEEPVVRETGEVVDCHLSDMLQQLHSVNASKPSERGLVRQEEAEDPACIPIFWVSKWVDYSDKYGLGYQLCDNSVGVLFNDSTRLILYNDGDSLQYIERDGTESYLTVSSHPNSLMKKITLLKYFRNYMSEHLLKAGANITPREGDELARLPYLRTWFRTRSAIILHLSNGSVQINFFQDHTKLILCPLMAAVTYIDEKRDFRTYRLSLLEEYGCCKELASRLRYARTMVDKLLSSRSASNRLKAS
# JMJD2A Tudor: inhibitors of human JMJD2A Tudor domain | 4.4% of 390,000 active | O75164 | AlphaScreen JMJD2A-Tudor / H3K4me3 peptide binding | Potency, µM (highest dose often 114 µM), usual class: inhibitors; further: nearly all actives have a fitted effect of over 50% in size
# HP1b chromo inh: inhibitors of HP1-beta chromodomain binding to methylated histone tails; P83916; AlphaScreen HP1-beta / biotin-H3K9me3 peptide binding; Potency, µM (doses to about 114 µM), actives largely listed as inhibitors; 0.56% of 390,000 active; AID 540317; further: nearly all actives have a fitted effect of over 70% in size
#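 HP1-beta protein (50 nM final) preincubated 30 min at room temperature with biotinylated H3(1-18)K9me3 peptide (50 nM) in PBS pH 7.4, 0.01% Tween-20, then compound added for 30 min. AlphaScreen streptavidin donor/nickel chelate acceptor beads (10 ug/mL final), 30 min dark, luminescence read.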
# Hits are given with their value; n = inactive; u = inconclusive; x = not tested or not shown; ! = a repeat was not active; [ ] = remark or other dose. Unless noted, the call rests on the fitted dose curve; in most records, active means well fitted curve in the direction sought with a large enough effect; inconclusive means small, poorly fitted or top-dose-only effect, or another doubt; inactive means no such curve, though single readings can be large; an effect the other way counts as inactive or inconclusive.
SMILES,G9a inh,PI5P4Ka inh,BAZ2B block,PLK1 PBD inh,JMJD2A Tudor,HP1b chromo inh
COc1ccc(N2CCN(CC(O)COc3cc(C)ccc3C)CC2)cc1 (stereo not drawn),8.9µM,n,u,n,n,n
Cn1ncc(Cl)c1C(=O)N/N=C/c1cccc(OC2CSC2)c1,n,n,79µM,n,n,n
Cc1ccc(C)c(NS(=O)(=O)c2ccc3[nH]c(=O)oc3c2)c1,44.7µM,u,79.4µM,n,n,n
Cc1ccc(N(CC(=O)NC(C)(C)C)C(=O)CCC(=O)Nc2ccccn2)cc1,x,n,x,n,x,x
CC1CCCN(S(=O)(=O)c2ccc(S(=O)(=O)NC(C)c3cccs3)cc2)C1 (stereo not drawn),40µM,x,n,u,n,n
COc1ccc([C@]23Cc4cc(C#N)ccc4C(O2)C2=C(CC4(CCCCC4)OC2=O)O3)cc1,n[2.33 µM],x,n[22.9 µM],x,x,x
O=C1CCC[C@@H]2[C@@H](Cc3ccccc3)[C@H](N3CCN(c4ccccc4)CC3)C[C@@H]3CCN1[C@@H]32,x,n,x,n,44.7µM,n
Oc1ccc(N2CCN(c3nnnn3-c3ccccc3)CC2)cc1,25µM,n,x,n,n,u
O=C(O)CC(NC(=O)C12CC3CC(CC(C3)C1)C2)c1cc([N+](=O)[O-])ccc1Cl (stereo not drawn),n,n,n,u,56.2µM,n
Cc1ccccc1CN1CCNC(=O)C1CC(=O)O (stereo not drawn),14µM,n,n,n,n,n
COc1cccc(Cn2c(=O)c(-c3ccc(Cl)cc3)nc3cncnc32)c1,n[0.501 µM],x,x,x,x,x
CN(C)c1ccc(CN(C(=O)c2cccs2)C2CCS(=O)(=O)C2)cc1 (stereo not drawn),n,n,n,n,n,n
CCOc1ccc(CNC(=O)CCC(=O)N2CC3CCCN3c3ccccc32)cc1 (stereo not drawn),n,x,50µM,x,u,u
CCCCCCCCCCCCCCCCCC(=O)OC(CC(=O)O)C[N+](C)(C)C (stereo not drawn),17µM!,x,x,x,x,x
Cc1ccc(C(O)CCc2ccc(N)cc2)cc1 (stereo not drawn),n,n,n,n,n,n
O=C1CC(Sc2nnc(-c3ccccc3O)o2)C(=O)N1c1ccccc1 (stereo not drawn),7.9µM,x,u,u,u,n
COCCCNC(=O)Cn1cnc(C(=O)Nc2ccc(C)c(C)c2)n1,x,n,x,n,n,n
O=C1CCc2cc(S(=O)(=O)Nc3ccc4c(c3)OCCO4)ccc2N1,x,x,x,x,n,x
Cc1n[nH]c(=S)n1Cc1ccccc1,35.5µM,n,n,n,u,n
COc1cc(OC)cc(C(=O)NNC(=S)Nc2ccccc2OC)c1,40µM,n,n,n,n,n
Cc1ccc(-c2cc(C(=O)NCCc3ccccc3)c3ccccc3n2)cc1C,n,x,n,x,n,n
Cc1ccc(C(=O)/C=C/c2ccc3c(c2)OCCO3)c(O)c1,40µM,n,u,n,32µM,u
CCc1ccc(N2CC(C(=O)OCC(=O)NNC(=O)c3ccccc3)CC2=O)cc1 (stereo not drawn),n,n,n,n,n,n
COc1ccc(-n2c(SCC(=O)N3CCOCC3)nc3ccccc3c2=O)cc1,n,n,n,n,n,n
Cc1cc(C(F)(F)F)nn1CC(=O)NNC(=S)Nc1ccc(F)cc1,n[12.7 µM],n,n,n,n,n
SMILES,G9a inh,PI5P4Ka inh,BAZ2B block,PLK1 PBD inh,JMJD2A Tudor,HP1b chromo inh
COc1cc(C(O)c2nc(-c3cccc(F)c3)cs2)ccc1F (stereo not drawn),x,n,x,n,x,x
Cc1ccc(N=Nc2c(O)[nH]c3ccc(F)cc23)cc1,20µM,n,n,n,n,n
CC(C)C[C@H](NC(=O)c1nc[nH]c1C(=O)N[C@@H](CCCCN)C(=O)OC(C)(C)C)C(=O)OC(C)(C)C,x,n,x,n,n,n
Cc1cc(C(=O)COC(=O)c2cc(O)c3ccccc3c2O)c(C)n1CC1CCCO1 (stereo not drawn),10µM,u,50µM,8.4µM,32µM,28µM
O=C1CN(C(=O)c2cccc(Br)c2)c2ccccc2N1,n,n,n,n,n,n
CN(C)c1ccc(CNC(=O)c2ccc(Cn3c(SCc4ccccc4)nc4cccnc43)cc2)cc1,10µM,x,u,x,u,n
CCOC(=O)c1ccc(S(=O)(=O)n2c(CN3CCCCC3)nc3ccccc32)cc1,50.1µM,n,n,n,n,n
O=C(COC(=O)Cn1cnc2ccccc21)Nc1ccc(F)c(F)c1,x,n,x,n,n,n
O=C1c2ccccc2NC(c2ccccc2O)N1Cc1ccccc1 (stereo not drawn),x,x,x,x,n,x
O=C(c1cccnc1)N1CCN(C(=O)c2cccc(Cl)c2)CC1,x,n,n,n,n,n
COc1ccc(C(CCN2CCN(c3ccccc3)CC2)c2c(OC)cc(OC)c3c(-c4ccccc4)cc(=O)oc23)cc1 (stereo not drawn),u,n,u,n,u,n
Cn1c(-c2sccc2OCc2ccc(Cl)cc2Cl)n[nH]c1=S,3.2µM,n,u,27µM,n[11.4 µM],n
COc1cc(/C=N/n2c(-c3n[nH]c4c3CCC4)n[nH]c2=S)cc(OC)c1O,u,u,n,n,1.1µM,u
Cc1ccccc1CNC(=O)c1ccccc1N,n,x,n,n,n,n
CC(C)N1CCN(C(=O)c2cccc(Cl)c2)CC1,25µM,n,u,n,14µM,u
CCN(CC)c1ccc(-c2n[nH]c(=S)n2-c2ccccc2C)cc1,u,n,u,n,n,n
Cc1ccccc1NC(=O)CSc1nnc(-c2ccoc2C)n1CCc1ccccc1,79µM,n,u,n,n,n
COC(=O)C[C@H](NC(=O)[C@H](C)NC(=O)[C@@H](NC(=O)OCc1ccccc1)C(C)C)C(=O)CF,n,x,x,x,x,x
COCCCNC(=O)/C=C/c1ccc(Cl)cc1Cl,n[0.501 µM],n,n,n,n,n
O=C(COC(=O)c1ccccn1)NCc1ccc(Cl)cc1Cl,28µM,n,u,n,n,n
c1ccc(-c2cc3cc4c(cc3cn2)OCO4)cc1,x,u,x,n,n,n
O=C(CCc1ccccc1)Nc1ccc(F)cc1F,n[12.7 µM],x,n,n,n,n
C#CCOCCOCCOCCNc1nc(N2CCN(C(=O)C([C@@H](C)CC)n3cc(C(N)CC(C)C)nn3)CC2)nc(N2CCN(C(=O)[C@H](CCC(=O)O)n3cc(C(N)CC(C)C)nn3)CC2)n1 (stereo partly drawn),n[12.7 µM],n,79.4µM,n,79.4µM,n
CSc1ccccc1NC(=O)CN(C)CC(=O)c1c(C)[nH]c2ccccc12,u,n,n,n,n,n
COc1cc(/C=C2/C(=O)N(c3cccc(Br)c3)N=C2C)cc(OC)c1O,10µM,n,10µM,u,28µM,28µM
SMILES,G9a inh,PI5P4Ka inh,BAZ2B block,PLK1 PBD inh,JMJD2A Tudor,HP1b chromo inh
O=C(Cc1cccs1)N/N=C/c1ccccn1,1.4µM,n,n,n,u,n
CC(=O)Nc1cccc(C(=O)N/N=C/c2cccc(C)n2)c1,n,n,n,26.7µM,12.6µM,n
CCOP(=O)(O)c1ccccc1OCCOCCOc1ccccc1P(=O)(O)OCC,56µM,x,u,n,u,n
O=C(NCC(=O)N1CCN(C(=O)c2ccco2)CC1)c1ccc(Br)cc1,x,n,n,21µM,n,n
CC1(C)CCC[C@]2(C)[C@H]3Cc4cc(O)ccc4O[C@]3(C)CC[C@@H]12,x,n,x,n,u,n
COc1cccc(C(=O)/C=C/Nc2ccc(S(=O)(=O)Nc3onc(C)c3C)cc2)c1,u,n,u,n,n,n
Cc1cc(C)c2c(n1)nn1c(C)c(CCC(=O)NCc3ccccc3Cl)c(C)nc21,n,x,n,x,n,n
COc1cc(/C=C/C(=O)OCC(=O)Nc2ccc(S(N)(=O)=O)cc2)ccc1O,n,n,n,13µM,n[11.4 µM],n
COCCNC(=O)C1Nc2ccc(C(F)(F)F)cc2C2C=CCC12 (stereo not drawn),x,n,x,n,n,n

# Source: PubChem
